According to the supplement of paper PMC10369915:

Target: SHP2 N-SH2 domain T42A
Experiment: log2 enrichment relative to wild-type ITIM peptide; higher = stronger binding

| Binder | log2 enrichment |
| --- | --- |
| VFSVDYGYLDF [PD-1 ITIM pTyr223 peptide variant E225Y] | -0.767 |
| VFSVDYGELRF [PD-1 ITIM pTyr223 peptide variant D227R] | -0.941 |
| VFSVRYGELDF [PD-1 ITIM pTyr223 peptide variant D222R] | 2.89 |
| VFSVDYGELHF [PD-1 ITIM pTyr223 peptide variant D227H] | -0.826 |
| VFSHDYGELDF [PD-1 ITIM pTyr223 peptide variant V221H] | -1.23 |
| VFSVDYGRLDF [PD-1 ITIM pTyr223 peptide variant E225R] | -0.382 |
| YFSVDYGELDF [PD-1 ITIM pTyr223 peptide variant V218Y] | -0.0716 |
| VFWVDYGELDF [PD-1 ITIM pTyr223 peptide variant S220W] | -0.544 |
| VRSVDYGELDF [PD-1 ITIM pTyr223 peptide variant F219R] | 1.24 |
| VFSKDYGELDF [PD-1 ITIM pTyr223 peptide variant V221K] | -1 |
| VFSVDYYELDF [PD-1 ITIM pTyr223 peptide variant G224Y] | -0.792 |
| VFRVDYGELDF [PD-1 ITIM pTyr223 peptide variant S220R] | 1.22 |
| VFHVDYGELDF [PD-1 ITIM pTyr223 peptide variant S220H] | 0.0672 |
| VFSYDYGELDF [PD-1 ITIM pTyr223 peptide variant V221Y] | 0.57 |
| VFSVDYGELDR [PD-1 ITIM pTyr223 peptide variant F228R] | -1.52 |
| VFSVDYGHLDF [PD-1 ITIM pTyr223 peptide variant E225H] | -0.301 |
| VFSVWYGELDF [PD-1 ITIM pTyr223 peptide variant D222W] | -0.569 |
| VFSRDYGELDF [PD-1 ITIM pTyr223 peptide variant V221R] | -1.04 |
| VFSVHYGELDF [PD-1 ITIM pTyr223 peptide variant D222H] | 1.68 |
| VWSVDYGELDF [PD-1 ITIM pTyr223 peptide variant F219W] | -0.244 |
| KFSVDYGELDF [PD-1 ITIM pTyr223 peptide variant V218K] | 0.439 |
| VFSVDYGEHDF [PD-1 ITIM pTyr223 peptide variant L226H] | -1.46 |
| VFSVDYGKLDF [PD-1 ITIM pTyr223 peptide variant E225K] | 0.303 |
| VFSVYYGELDF [PD-1 ITIM pTyr223 peptide variant D222Y] | 0.0176 |
| VFSVDYGEKDF [PD-1 ITIM pTyr223 peptide variant L226K] | -1.37 |
| VFSVDYGELDY [PD-1 ITIM pTyr223 peptide variant F228Y] | -1.37 |
| VFSVDYGELDH [PD-1 ITIM pTyr223 peptide variant F228H] | -1.32 |
| VYSVDYGELDF [PD-1 ITIM pTyr223 peptide variant F219Y] | 0.45 |
| VFSVDYKELDF [PD-1 ITIM pTyr223 peptide variant G224K] | 2.48 |
| VFSVDYGEYDF [PD-1 ITIM pTyr223 peptide variant L226Y] | -1.46 |
